# According to PubChem BioAssay (Tox21):
# Records with an inconclusive call do not appear. A number with no mark means an inactive call. Calls follow the shape of the dose curve; as a rule, active = well fitted cell-killing curve with a large enough effect in the repeat runs; inconclusive = weak or mixed curves; inactive = flat fitted curve, though single readings scatter.
# Test: qHTS RealTime-Glo MT Cell Viability Assay in HepG2 cells - 32 hour (AID 1224877); also: nearly all actives have a fitted effect of over 55% in size
# Details: RealTime-Glo luminescence; series mostly up to 76.8 µM; activity change, negative = cytotoxic: at the top concentration
# Text: U.S. Tox21 Program National Center for Advancing Translational Sciences [NCATS] NIH Chemical Genomics Center [NCGC] U.S. Environmental Protection Agency [EPA] National Institutes of Environmental Health Sciences [NIEHS] National Toxicology Program [NTP] U.S. Food and Drug Administration [FDA] Tox21 Assay Overview: Measure of cell viability is critical in the cell-base assay. Analysis of cell viability is necessary for the characterization of cell responses to cytotoxic drugs and environmental stress. A RealTime-Glo MT Cell Viability Assay to monitor cell viability in real time of continues cell culture during 40 hours of compound treatment was used to screen Tox21 10K library compounds in HepG2 cells. The RealTime-Glo MT Cell Viability Assay is a nonlytic, homogeneous, bioluminescent method to measure cell viability in real time using a simple, plate-based method. The assay involves adding NanoLuc luciferase and a cell-permeant prosubstrate to cells in culture. Viable cells reduce the proprietary prosubstrate to generate a substrate for NanoLuc luciferase. This substrate diffuses from cells into the surrounding culture medium, where it is rapidly used by the NanoLuc Enzyme to produce a luminescent signal. The signal correlates with the number of viable cells, making the assay well suited for cytotoxicity studies.
# Tox21 Assay Protocol Summary: The mixture of HepG2 cell suspension and reagents were dispensed at 600cells/6 ul/well in 1536-well tissue culture treated black solid bottom plates using a Multidrop dispenser. After the assay plates were incubated at a 37 C/5% CO2 incubator for 5 hours, 23 nL of compounds dissolved in DMSO, positive and negative controls was transferred to the assay plate by a pintool work station. The plates were incubated at 37 C for 40 hours. The luminescence intensity were measured at 0h, 8h, 16h, 24h, 32h and 40h time points using ViewLux plate reader during compound treatment.
# % is scaled to controls: 0 for no effect and ±100 for the full control effect.
row,Compound,"activity change, negative = cytotoxic"
1,O=C(CCNNC(=O)c1ccncc1)NCc1ccccc1,0.207% [at 35.3 µM]
2,O=C(O)CCSSCCC(=O)O,1.38%
3,COc1ccc(C2CNC(=O)C2)cc1OC1CCCC1 (stereo not given),-1.09% [at 35.3 µM]
4,Cc1c(I)c(=O)n(-c2ccccc2)n1C,3.06% [at 35.3 µM]
5,CCCCNc1ccc(C(=O)OCCN(C)C)cc1,0.0506% [at 35.3 µM]
6,CCN1CCc2nc(N)oc2CC1,-2.39% [at 35.3 µM]
7,COC(=O)CCCCCCCC(=O)OC,0.226%
8,OC[C@H](Cc1cccc(O)c1)[C@H](CO)Cc1cccc(O)c1,-8.76%
9,COc1ccc(-c2cc(=O)c3c(O)cc(O[C@@H]4O[C@H](CO[C@@H]5O[C@@H](C)[C@H](O)[C@@H](O)[C@H]5O)[C@@H](O)[C@H](O)[C@H]4O)cc3o2)cc1O,1.48% [at 35.3 µM]
10,CCCN1C[C@H](CSC)C[C@@H]2c3cccc4[nH]cc(c34)C[C@H]21,-0.389% [at 35.3 µM]
11,CN1C(C)(C)CCCC1(C)C,-1.45% [at 35.3 µM]
12,Cc1ccccc1C(=O)Nc1ccc(C(=O)N2CCCC(N(C)C)c3ccccc32)cc1 (stereo not given),-17.7% [at 35.3 µM]
13,O=C(O)C(=O)Cc1ccccc1,-2.88%
14,NCCN1CCOCC1,-0.809%
15,CN1CCN(CC(=O)N2c3ccccc3C(=O)Nc3cccnc32)CC1,1.53% [at 6.97 µM]
16,CCOc1cc([N+](=O)[O-])c(OCC)cc1N1CCOCC1,-5.99%
17,NS(=O)(=O)c1ccc(NC(=O)CCC(=O)O)cc1,1.55% [at 35.3 µM]
18,CC(=O)Nc1ccc(S(=O)(=O)Nc2ccc([N+](=O)[O-])cc2)cc1,-2.14% [at 35.3 µM]
19,C=C(C)C(=O)OCCNC(C)(C)C,0.161%
20,CC1=CCC(C(C)C)=CC1,0.151%

row,Compound,"activity change, negative = cytotoxic"
1,CC(C)CC(C)CC(C)CC(C)COC(=O)c1ccccc1C(=O)OCC(C)CC(C)CC(C)CC(C)C (stereo not given),2.28%
2,Cc1ccsc1/C=C/C1=NCCCN1C,0.0848% [at 35.3 µM]
3,CC(N)C(=O)OC(C)(C)Cc1ccc(Cl)cc1 (stereo not given),-2.61% [at 35.3 µM]
4,CC(CN)CC(C)(C)CCN (stereo not given),3.47% [at 200 µM]
5,CC(CO)c1ccccc1 (stereo not given),1.22%
6,CCn1ccc(NS(=O)(=O)c2ccc(N)cc2)nc1=O,0.383% [at 35.3 µM]
7,OCCC(F)(F)C(F)(F)C(F)(F)C(F)(F)C(F)(F)C(F)(F)C(F)(F)C(F)(F)F,9.08%
8,CCCCCCCCCCl,0.687%
9,O=C(O)Cc1cn(-c2ccccc2)nc1-c1ccc(Cl)cc1,-2.94% [at 35.3 µM]
10,COP(=O)(OC)OC(c1ccc(Cl)cc1)P(=O)(OC)OC (stereo not given),2.4% [at 35.3 µM]
11,c1ccc2c(c1)ccc1c3ccccc3ccc21,-3.61% [at 35.3 µM]
12,CCCCCCCC/C=C\CCCCCCCC(=O)OCCCC,6.1% [at 15.8 µM]
13,CCNC(=O)C1CC(C)CCC1C(C)C (stereo not given),0.319%
14,COc1ccc(S(=O)(=O)N2c3ccc(Cl)cc3[C@@](O)(c3ccccc3Cl)[C@H]2C(=O)N2CCC[C@@H]2C(N)=O)cc1OC,-4.8% [at 35.3 µM]
15,N#Cc1ccc(C(=O)O)cc1,-0.447%
16,CC(=O)OC(C)OC(=O)C(C)c1ccc(-c2ccccc2)c(F)c1 (stereo not given),0.0326% [at 35.3 µM]
17,Cc1cc(NC(=O)C2=C(O)c3ccccc3S(=O)(=O)N2C)no1,-0.309% [at 35.3 µM]
18,CNS(=O)(=O)CCc1ccc2[nH]cc(C3CCN(C)CC3)c2c1,-6.78% [at 35.3 µM]
19,CC(C(=O)O)c1ccc2c(c1)CC(=O)c1ccccc1S2 (stereo not given),7.77% [at 35.3 µM]
20,O=S(=O)(O)c1cc(O)c2ccc(Nc3ccccc3)cc2c1,3.3%
